Experimental data as given in PubChem BioAssay (NCATS).
Results filed as inconclusive are left out. Calls of active or inactive are those of the source. Calls follow the shape of the dose curve; as a rule, active = well fitted cell-killing curve with a large enough effect; inconclusive = small, poorly fitted or top-dose-only effect, or effect the other way; inactive = no such curve, though single readings can be large or run the other way.

Experiment: Quantitative High-Throughput drug screen in 47 multiple myeloma cell lines against the NCATS MIPE library collection: Karpas25_ECACC cell viability assay (AID 1918968; also: nearly all actives have a fitted effect of over 35% in size;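 as to viability (% of control): 100% = DMSO only wells and 0% = media only wells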)
Conditions: Karpas25 myeloma viability, CellTiter-Glo ATP, 48 h; series mostly up to 45.8 µM; viability (% of control): at the top concentration
Summary of the method: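 Steps: seed 500 cells per well; pin-transfer MIPE 4.0 library; incubate 48 h at 37C, 5% CO2, humidified; add CellTiter-Glo, 5 min room temperature; read luminescence.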
Potency is read from the fitted curve at half-maximal effect.

Row | Compound | viability (% of control) | Potency
1 | CC[C@H]1OC(=O)[C@H](C)[C@@H](O[C@H]2C[C@@](C)(OC)[C@@H](O)[C@H](C)O2)[C@H](C)[C@@H](O[C@@H]2O[C@H](C)C[C@H](N(C)C)[C@@H]2O)[C@](C)(O)C[C@@H](C)CN(C)[C@H](C)[C@@H](O)[C@]1(C)O | 141% (inactive) | –
2 | CCS(=O)(=O)N1CC(CC#N)(n2cc(-c3ncnc4[nH]ccc34)cn2)C1 | 116% (inactive) | –
3 | CC(=O)Nc1ccc([C@H](C)C(=O)Nc2ncc(C(C)C)s2)cc1 | – | 1.05 µM (active)
4 | CC(C(=O)O)c1ccc(-c2ccccc2)c(F)c1 (configuration not stated) | – | 20.9 µM (active)
5 | O=C(N[C@@H](c1ccccc1)[C@@H]1CCCCN1)c1cccc(C(F)(F)F)c1Cl | 94.2% (inactive) | –
6 | CC[C@H]1OC(=O)[C@H](C)C(=O)[C@H](C)[C@@H](O[C@H]2O[C@H](C)C[C@H](N(C)C)[C@@H]2O)[C@](C)(OC)C[C@@H](C)C(=O)[C@H](C)[C@H]2N(CCCCn3cnc(-c4cccnc4)c3)C(=O)O[C@]12C | 91.8% (inactive) | –
7 | CC(C)(C)C(=O)Oc1ccc2c(c1)nc(NC(=O)c1cccc([N+](=O)[O-])c1)n2CCCO | 114% (inactive) | –
8 | CN1C[C@H]2c3ccccc3Oc3ccc(Cl)cc3[C@@H]2C1 | 76.7% (inactive) | –
9 | O=c1cc(-c2ccccc2)oc2cc(O)c(O)c(O)c12 | – | 20.9 µM (active)
10 | O=c1c(-c2ccc(O)cc2)coc2cc(O)ccc12 | 128% (inactive) | –
11 | C[C@H](NC(=O)C(=O)Nc1ccccc1C(C)(C)C)C(=O)N[C@@H](CC(=O)O)C(=O)COc1c(F)c(F)cc(F)c1F | – | 20.9 µM (active)
12 | CCn1cc(C(=O)O)c(=O)c2ccc(C)nc21 | 115% (inactive) | –
